Screening data: PubChem, National Center for Advancing Translational Sciences (NCATS)
Only some compounds are listed: those with a hit (about 9% of all), similar ones and a draw of the others.
Luc counter – Counterscreen for Luciferase (Kinase-Glo TM) Inhibition. 0.28% of 200,000 active. Potency, µM (titrated, usually from 38.3 µM), actives largely listed as inhibitors. Luciferin 4-monooxygenase (Photuris pensylvanica), Q27757. AID 1379, 2008. Kinase-Glo luciferase, ATP luminescence, 8 min; further: nearly all actives have a fitted effect of over 60% in size
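Substrate mix (final 50 mM imidazole pH 7.2, 50 mM KCl, 7 mM MgCl2, 10 uM ATP, 0.01% Tween 20, 0.05% BSA) plus pin-tool compound, then Kinase-Glo detection mix; 8 min ambient, luminescence read.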
ALDH1A1 inh – qHTS Assay for Inhibitors of Aldehyde Dehydrogenase 1 (ALDH1A1); 7.3% of 220,000 active; Aldehyde dehydrogenase 1A1 (Homo sapiens), P00352; AID 1030, 2008; Purified ALDH1A1, NADH fluorescence, propionaldehyde substrate; Potency, µM (series often up to 75.3 µM), hits mostly inhibitors; active means well fitted inhibition curve with a large enough effect, not every such curve was filed as active; inconclusive means small, poorly fitted or top-dose-only effect, or another doubt; inactive means no such curve, though single readings can be large or run the other way
Target sequence (P00352 whole entry, looked up): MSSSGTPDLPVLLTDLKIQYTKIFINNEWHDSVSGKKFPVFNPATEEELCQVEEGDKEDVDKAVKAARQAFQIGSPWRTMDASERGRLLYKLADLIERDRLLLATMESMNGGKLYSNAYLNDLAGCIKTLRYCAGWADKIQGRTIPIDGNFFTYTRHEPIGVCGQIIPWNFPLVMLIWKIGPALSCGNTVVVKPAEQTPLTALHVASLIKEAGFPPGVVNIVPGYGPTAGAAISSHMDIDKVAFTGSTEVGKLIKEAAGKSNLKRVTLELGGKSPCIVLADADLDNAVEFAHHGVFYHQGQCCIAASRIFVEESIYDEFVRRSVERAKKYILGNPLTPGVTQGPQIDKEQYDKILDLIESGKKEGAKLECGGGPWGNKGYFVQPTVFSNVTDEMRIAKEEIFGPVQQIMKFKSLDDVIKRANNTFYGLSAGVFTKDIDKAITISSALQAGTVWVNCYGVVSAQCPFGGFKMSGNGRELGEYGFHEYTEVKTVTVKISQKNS
HttQ103 aggreg – qHTS Multiplex Assay to Identify Dual Action Probes in a Cell Model of Huntington: Aggregate Formation (GFP); PC12 HttQ103-GFP aggregates, Acumen cytometry, 40 h; Potency, µM (series often up to 46.1 µM), hits mostly inhibitors; 1.1% of 220,000 active; further: nearly all actives have a fitted effect of over 60% in size
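PC12 cells with ecdysone-inducible HTT exon1 Q103-GFP, induced by 100 nM tebufenozide, given compounds in a concentration series. GFP aggregates (1–25 um, 6 SD above background) counted in lysates by laser-scanning cytometry, 488 nm excitation.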
HTT ATP protect – qHTS Multiplex Assay to Identify Dual Action Probes in a Cell Model of Huntington: Cytoprotection (ATP); PC12 HTT-Q103 induced, cytoprotection, ATP luminescence, 40 h; Potency, µM (series often up to 56.4 µM), hits mostly activators; 0.14% of 230,000 active; further: nearly all actives have a fitted effect of over 45% in size
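Huntington model: PC12 line, ecdysone-inducible HTTQ103 exon1–GFP, tebufenozide 100 nM. Test articles in a dose series. Endpoint luminescence from cellular ATP.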
LMNA splice mod – qHTS Assay for Modulators of Lamin A Splicing. HeLa LMNA splicing GFP/RFP minigene ratio, 48 h. Potency, µM (highest dose often 46.1 µM), hits mostly inhibitors. 0.01% of 200,000 active; active means well fitted inhibition curve with a large enough effect in the signal ratio, with a control signal flat, not every such curve was filed as active; inconclusive means small, poorly fitted or top-dose-only effect, or effect the other way, or a change in a side signal; the % refers to the signal ratio
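Read-out is the ratio of GFP to DsRed2 object intensity, acquired by 488 nm laser-scanning cytometry on HeLa lamin A-EGFP minigene reporter cells. Compound incubation 48 hrs at 37 °C in Opti-MEM with 2% FBS; DMSO 0.5% final.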
HPGD inh – qHTS Assay for Inhibitors of HPGD (15-Hydroxyprostaglandin Dehydrogenase). purified HPGD, NADH fluorescence kinetic, PGE2 substrate. 15-hydroxyprostaglandin dehydrogenase [NAD(+)] (Homo sapiens), P15428. AID 894, 2007. 4.3% of 150,000 active. Potency, µM, hits mostly inhibitors; active means well fitted inhibition curve with a large enough effect, not every such curve was filed as active; inconclusive means small, poorly fitted or top-dose-only effect, or another doubt; inactive means no such curve, though single readings can be large or run the other way
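NADH formation kinetics: reaction with 30 uM PGE2 and 1 mM NAD+ (final), 20 nM enzyme, Tris-HCl pH 8 with Tween 20, after 15 min compound preincubation at room temperature. Fluorescence change, last versus first of five reads.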
Of the large screens only hits and unclear results are named; the others gave an inactive call. Unless noted, the call rests on the fitted dose curve; in most records, active means well fitted curve in the direction sought with a large enough effect; inconclusive means small, poorly fitted or top-dose-only effect, or another doubt; inactive means no such curve, though single readings can be large; an effect the other way counts as inactive or inconclusive.

COc1ccc(N2CCN(C(CNC(=O)Oc3ccccc3)c3cccnc3)CC2)cc1 (stereo not drawn)	ALDH1A1 inh inconclusive
Cc1cc(OC(=O)c2ccco2)c2c3c(c(=O)oc2c1)CCC3	ALDH1A1 inh 10µM, HttQ103 aggreg inconclusive, LMNA splice mod inconclusive (no result: Luc counter, HPGD inh)
CN1CCN(CCC(C#N)(c2ccccc2)c2ccccc2)CC1	none
O=C(C[N+]12CCC(CC1)C(OC(=O)c1ccccc1)C2)c1ccc([N+](=O)[O-])cc1 (stereo not drawn)	none (no result: Luc counter, LMNA splice mod, HPGD inh)
N#CC(c1ccc(Cl)nn1)c1c(F)cccc1Cl (stereo not drawn)	ALDH1A1 inh 14.1µM (no result: LMNA splice mod, HPGD inh)
Cc1cc(OC(=O)CCCNC(=O)OC(C)(C)C)c2c3c(c(=O)oc2c1)CCC3	ALDH1A1 inh inconclusive
CN1CCC(O)(c2ccc(Cl)cc2)C(C(=O)c2ccc(Cl)cc2)C1 (stereo not drawn)	ALDH1A1 inh 0.112µM, LMNA splice mod inconclusive (no result: HPGD inh)
CCCCn1c(=O)c(C=Nc2ccc(Cl)cc2)c(O)n(Cc2ccco2)c1=O	ALDH1A1 inh inconclusive, HPGD inh inconclusive
Cc1ccc(CN2CCN(Cc3ccccc3F)CC2)cc1	ALDH1A1 inh inconclusive (no result: HPGD inh)
[O-]/[N+](=N\O)c1ccccc1	ALDH1A1 inh 10µM, HPGD inh 13µM (no result: Luc counter, HttQ103 aggreg, LMNA splice mod)
COc1cccc(N=Nc2c(O)[nH]c(=S)[nH]c2=O)c1	ALDH1A1 inh 25.1µM (no result: Luc counter, LMNA splice mod, HPGD inh)
OC12CCCCC1C(c1ccccc1)NCC2 (stereo not drawn)	none
COc1cc(/C=C2\C(=O)NC(=O)N(c3ccccc3)C2=O)cc(OC)c1OC	ALDH1A1 inh 13µM, HPGD inh inconclusive
CCC(C)C(=O)OC1C(O)C2C(CN3CC(C)CCC3[C@]2(C)O)C2C[C@]34O[C@@]5(O)C(OC(=O)C(C)(O)CC)CCC3(C)C5C(OC(C)=O)C(OC(C)=O)C4[C@@]21O (stereo partly drawn)	HTT ATP protect 1.41µM (no result: HttQ103 aggreg, LMNA splice mod)
O=c1[nH]sc2cc(F)ccc12	ALDH1A1 inh 1.4µM, HTT ATP protect inconclusive, LMNA splice mod inconclusive (no result: HPGD inh)
CN1C(=O)NC(c2cccc(O)c2)C(C(=O)c2cccs2)C1(O)C(F)(F)F (stereo not drawn)	ALDH1A1 inh 0.794µM
CCC(=NCc1ccc2c(c1)OCO2)c1c(O)n(C2CCCCC2)c(=O)[nH]c1=O	ALDH1A1 inh 12.6µM, HttQ103 aggreg inconclusive
N=C1c2ccccc2CN1c1cccc([N+](=O)[O-])c1	HttQ103 aggreg inconclusive (no result: HPGD inh)
CCCCn1c(NC(=O)c2ccc(Br)o2)c(C(=O)OCC)c2nc3ccccc3nc21	ALDH1A1 inh inconclusive, HttQ103 aggreg inconclusive, LMNA splice mod inconclusive, HPGD inh inconclusive (no result: HTT ATP protect)
CCN(CC)c1ccc(/C=C2\C(=O)NC(=O)N(Cc3ccco3)C2=O)cc1	ALDH1A1 inh 0.501µM, HPGD inh 15.8µM
Oc1cc(Cl)c(Cl)cc1Cl	HPGD inh 5.6µM (no result: Luc counter, LMNA splice mod)
CCN(CC)c1ccc(/C=C2/C(=O)NC(=O)N(CC3CCCO3)C2=O)cc1 (stereo not drawn)	ALDH1A1 inh 0.631µM, HPGD inh 35.5µM
N#CC1(c2ccccc2)CCN(C2CC(=O)N(c3ccc(F)cc3)C2=O)CC1 (stereo not drawn)	ALDH1A1 inh 31.6µM (no result: LMNA splice mod, HPGD inh)
CC1=CC(=O)NP(=O)(Oc2ccc3ccccc3c2)N1 (stereo not drawn)	ALDH1A1 inh inconclusive, HPGD inh 35.5µM
Cc1cc(OCc2ccc([N+](=O)[O-])cc2)c2c3c(c(=O)oc2c1)CCCC3	ALDH1A1 inh 28µM, HPGD inh inconclusive
C=CCOC(=O)COc1cc(C)cc2oc(=O)c3c(c12)CCC3	ALDH1A1 inh inconclusive, HPGD inh inconclusive
CC(=NCC1CCCO1)c1c(O)n(C2CCCCC2)c(=O)[nH]c1=O (stereo not drawn)	none (no result: Luc counter, ALDH1A1 inh, LMNA splice mod, HPGD inh)
O=C1NC(=O)C2=Cc3ccc(O)cc3OC2(O)N1 (stereo not drawn)	ALDH1A1 inh inconclusive (no result: LMNA splice mod, HPGD inh)
O=C1C=C2C(=CCOC2O)O1 (stereo not drawn)	ALDH1A1 inh inconclusive (no result: HttQ103 aggreg, HTT ATP protect, LMNA splice mod)
